Laboratory results: PubChem BioAssay AID485275 (NMMLSC, 2010)
In all, about 330,000 compounds went through this assay and about 1,400 (0.42%) were called active. This is one part of a sample in which actives are shown more often than they occur. Values without a mark were called inactive.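 Rule for the calls: active = plate passing quality check with inhibition over a set limit, or well fluorescence over plate mean plus 4 SD; inactive = the rest.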

assay: antifungal drug efflux pump blockers, triplex strains – S. cerevisiae, Nile Red, multiplex, primary screen (AID 485275);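 note: Nile Red retained in pooled yeast measured as flow cytometry median fluorescence; 0% = buffer negative control and 100% = Enniatin B positive control; higher means more Nile Red kept so more efflux inhibition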; settings: S. cerevisiae Candida pump triplex, at 10 µM, stronger effect = higher value

Structure (SMILES) | inhibition
CCCc1nnc(SCC(=O)Nc2ccc(C(=O)OCC)cc2)o1 | 2.83% (active)
COc1ccc(Cc2nc3ccc(C(=O)N4CCC(N(C)C)C4)cc3o2)cc1 (configuration not stated) | -0.47%
Cc1ccc(C(=O)NCC(c2cccs2)N(C)C)cc1S(=O)(=O)N1CCOCC1 (configuration not stated) | 0.37%
CN(C)S(=O)(=O)c1cc(C(=O)Nc2ccn(C)n2)c(Cl)cc1Cl | 52.3% (active)
CCCc1nc(N2CCN(C)CC2)c2sc(=S)n(-c3ccccc3)c2n1 | 0.75% (active)
O=C(O)CCCCCCCCCC[n+]1ccccc1 | 0.3%
CCn1c(SCc2ccccc2)nc2cc(OC)c(OC)cc2c1=O | -0.05%
Cn1c(=O)c2c(nc(N3CCCCCC3)n2CC(O)COc2ccc(Cl)cc2)n(C)c1=O (configuration not stated) | 0.11%
O=C(OCc1ccc(-c2ccccc2)cc1)c1cccc(O)c1 | 20.2% (active)
CCCNC(=O)N1CCC(c2ccc3c(c2)OCO3)CC1 | 0.01%
CC(=O)Nc1ccc(S(=O)(=O)N2CCC(C(=O)NC3CC3)CC2)cc1 | -0.06%
CCCCN1C(=O)/C(=C/C=C2/C=Cc3ccccc3N2CC)SC1=S | 1% (active)
O=C(NCC(=O)N1CCN(c2ncc(C(F)(F)F)cc2Cl)CC1)c1ccc(Br)o1 | -0.34%
O=C(CCNC(=O)c1ccc([N+](=O)[O-])cc1)Nc1ccccc1N1CCOCC1 | 0.19%
NC(=O)c1oc2ccccc2c1NC(=O)Cc1ccccc1 | 0.32%
COc1cccc(NC(=O)CN(C)C(=O)Cc2ccc(Cl)cc2Cl)c1 | -0.07%
CN(C)c1ccc(/C=N/NC(=O)c2ccc(Cn3cc(Br)cn3)o2)cc1 | -0.5%
Cc1nn(C)cc1N1C(=O)c2cccc3c(N)ccc(c23)C1=O | 0.48% (active)
Cc1ccc(C(=O)Nc2ccccc2-c2ccccc2)cc1S(=O)(=O)Nc1ccccc1 | 0.01%
Cc1noc(C)c1COc1ccc2ccc(=O)oc2c1 | 0.13%
O=C(NCC1CCCO1)c1ccccc1-c1nc(-c2ccccc2Cl)no1 (configuration not stated) | -0.05%
O=S(=O)(NCC1OCCc2ccccc21)c1ccccc1 (configuration not stated) | -0.08%

Structure (SMILES) | inhibition
Cc1c(CCOC(=O)CC23CC4CC(CC(C)(C4)C2)C3)sc[n+]1Cc1ccc([N+](=O)[O-])cc1 | 0.61% (active)
CC1CCc2c(sc3c2C2=NS(=O)(=O)CCN2C=N3)C1 (configuration not stated) | 0.15%
C=CCNC(=O)c1sc(SC)cc1-c1ccc(Cl)cc1 | -0.08%
O=C(/C=C/c1ccc([N+](=O)[O-])cc1)NCCSCc1ccco1 | 0.15%
CC(C)C(=O)N1CCC2(CC1)Oc1ccc(F)cc1C(=O)C21CC(c2ccccc2)=NO1 (configuration not stated) | 78.3% (active)
CC(C)(C)OC(=O)N1CCC(C(=O)NNC(=O)c2ccc(Cl)cc2Cl)CC1 | -0.04%
CC12CCC(C(=O)N(NC(=O)c3ccccc3O)C1=O)C2(C)C (configuration not stated) | -0.08%
COc1ccc(OC)c(-n2nnnc2SCC(=O)Nc2cc(C)ccc2OC)c1 | -0.01%
Cc1c(C(=O)NCCN2C(=O)S/C(=C\c3cccs3)C2=O)cccc1[N+](=O)[O-] | 0.33%
CCCc1nc(-c2ccccc2O)n(-c2ccccc2)n1 | 0.2%
CCOC(=O)c1c(NC(=O)C2(C)Cc3ccccc3C(=O)O2)sc2c1CCCC2 (configuration not stated) | 0.15%
O=C(CSC1CC(=O)N(CCc2ccccc2)C1=O)Nc1ccc(Cl)cc1 (configuration not stated) | 0.17%
C/C(N)=C(/C#N)C(=O)COC(=O)c1cc(-c2cccc(Br)c2)nc2ccccc12 | 37.8% (active)
CCOc1ccc(NC(=O)c2cccc3c2C(=O)N(CC2CCCO2)C3)cc1 (configuration not stated) | 0.06%
C/C(=C\c1ccco1)CN1CCC(N2CCC(C(=O)N3CCOCC3)CC2)CC1 | -0.13%
O=C(Cn1c(-c2cscn2)nc2ccccc21)Nc1ccc(Cl)cc1 | -0.15%
Clc1cccc(-c2nc3nc4ccccc4nc3n2Cc2ccco2)c1 | -0.17%
C=CCC[C@H](Cc1ccc(F)cc1)C(=O)OC[C@H](C)NC(=O)[C@H](CC=C)CC(=O)N(CCO)Cc1ccccc1 | -0.16%
COc1cc(OC)cc(-c2sc3ccc(OC)cc3c2-c2ccc3cc[nH]c3c2)c1 | -0.09%
Cc1ccc2[nH]c3c(=O)n(CC(=O)NCCc4ccc(Cl)cc4)ncc3c2c1 | 0.66% (active)
CC1(C(=O)NNC(=S)NCC2CCCO2)CC1(Cl)Cl (configuration not stated) | -0.05%
O=C(COc1ccc(/C=N/NC(=O)c2ccc(O)cc2)cc1)Nc1ccc([N+](=O)[O-])cc1 | -0.1%

Structure (SMILES) | inhibition
CCCCN1C(=O)/C(=C2/C=CC=CN2C)SC1=S | 0.04%
COCC(C)NC(=O)c1ccc(-n2nc(C(F)(F)F)cc2-c2cccs2)cc1 (configuration not stated) | -0.07%
CC(C)N1CCC(N2CCN(Cc3cccnc3)CC2CCO)CC1 (configuration not stated) | 0.28%
Cc1ccc(-c2csc(NC3OC(=O)c4ccccc43)n2)cc1 (configuration not stated) | 0.03%
Fc1cnc(N2CCOCC2)nc1NCc1ccccc1 | -0.13%
Cc1nn(C)cc1C(=O)c1ccccc1 | -0.06%
CC1CCCCC1NC(=O)Cn1c(=O)cnc2ccccc21 (configuration not stated) | -0.23%
CC1CCN(C(=O)CCNC(=O)c2ccccc2)CC1 | -0.28%
CCOc1ccc(CCNC(=O)Nc2ccccc2)cc1OCC | -0.23%
Fc1ccccc1/C=N/n1c(-c2cccnc2)n[nH]c1=S | -0.01%
COC(=O)[C@]1(CC(C)C)N[C@H](c2ccc(SC3CCCCC3)cc2)[C@@H]2C(=O)N(C)C(=O)[C@@H]21 | -0.02%
O=C(CN1C2CCC1CC(NC(=O)C1CC1)C2)NCc1ccccc1 (configuration not stated) | -0.03%
CC1CCc2c(sc(NC(=O)c3ccc(Cn4cc(Br)cn4)o3)c2C(N)=O)C1 (configuration not stated) | 0.29% (active)
Cc1ccc(N=C2NC(=O)/C(=C/C=C/c3ccco3)S2)cc1C | 2.76% (active)
COc1ccc(NC(=O)Cn2ncn3c(cc4ccccc43)c2=O)c(OC)c1OC | 0.03%
O=C(CCc1c[nH]c2ccccc12)NCCOc1ccccc1 | -0.08%
CCOC(=O)c1[nH]ncc1CN1CCCC(C(=O)c2ccc(OC)cc2C)C1 (configuration not stated) | 0.25%
C[C@@H]1NC(=O)c2cc([N+](=O)[O-])cc(F)c2NCCC[C@@H](C(N)=O)NC(=O)[C@H](CC(N)=O)NC1=O | -0.03%
CCCCN1C(=O)CCC(C(=O)O)C1c1ccc(OC)cc1 (configuration not stated) | 0.12%
NC(=O)c1cc(S(=O)(=O)NCCCc2ccco2)cs1 | -0.02%
CCCn1c(O)c(CN2CCCC(C)C2)c(C)c(C#N)c1=O (configuration not stated) | -0.15%
Cc1ccc(NC(=O)c2ccc(Cl)nc2)cc1S(=O)(=O)N1CCOCC1 | 0.15%

Structure (SMILES) | inhibition
Cc1ccc(C)c(NC(=O)C(OC(=O)c2ccc(C)s2)c2ccccc2)c1 (configuration not stated) | -0.08%
Cc1ccc(NC(=O)COC(=O)C2C3CC4OC(=O)C2C4C3)cc1Cl (configuration not stated) | 0.04%
CCn1c(=O)c(=O)n(CC)c2cc(S(=O)(=O)N3CCc4ccccc43)ccc21 | -0.1%
COc1ccc(C(=O)NC(=S)Nc2ccccc2N2CCN(S(C)(=O)=O)CC2)cc1OC | 0.06%
CCn1ncc(C2=NOC(C(=O)Nc3ccccc3C(=O)OC)C2)c1C (configuration not stated) | -0.18%
CN(C)c1nc2n(c(=O)n1)CCO2 | 0.06%
CCN(CC(=O)Nc1cccc(S(N)(=O)=O)c1)Cc1nc2ccccc2c(=O)[nH]1 | -0.01%
C=CC[n+]1c(-c2ccc(C)cc2)csc1NNC(=O)Nc1ccccc1 | -0.18%
COc1ccc(/C=C/C(=O)OCC(=O)Nc2cccc(Oc3ccccc3)c2)c(OC)c1 | -0.02%
O=C(CCCCCn1c(=O)[nH]c2ccccc2c1=O)NCCc1c[nH]c2ccccc12 | 0.52% (active)
Cc1cc(-c2ccc(S(=O)(=O)N3CCc4ccccc4C3)s2)on1 | -0.2%
NNC(=O)CSc1nnc(-c2ccccc2)n1-c1ccccc1 | 0.17%
O=C(NCc1ccncc1)C(=O)NCC1OCCN1S(=O)(=O)c1ccc(Br)cc1 (configuration not stated) | 0.06%
O=C(Cc1ccccc1)NCC1OCCc2ccccc21 (configuration not stated) | 0.87% (active)
Cc1c(CCOC(=O)c2cc([N+](=O)[O-])ccc2Cl)sc[n+]1CCCCS(=O)(=O)[O-] | 0.04%
CC1CC(C)CN(C(=O)C2CC(=O)N(c3ccc(F)cc3)C2)C1 (configuration not stated) | -0.06%
CCn1c(/C=C/c2ccc([N+](=O)[O-])o2)nc2ccccc2c1=O | 1.26% (active)
Cn1nnnc1SCC(=O)Nc1ccccc1C(=O)NC1CC1 | 0%
CC1=C(/C=C/C(C)=C/C=C/C(C)=C/C=C/C=C(C)/C=C/C=C(C)/C=C/C2=C(C)CCCC2(C)C)C(C)(C)CCC1 | 0.08%
Cc1nnc(SCC(=O)NC(=O)NC2CCCC2)n1N | 0.12%
CCOc1ccc2nc(Cl)c(C3CC(c4ccccc4)=NN3C(=O)c3cccs3)cc2c1 (configuration not stated) | 0.46% (active)
